From PubChem BioAssay
rCAG RNA binder = binders of r(CAG) RNA repeats, primary screen, biochemical, fluorescence | r(CAG) RNA repeat, TO-PRO-1 dye displacement fluorescence | actives 1.3% (n = 370,000) | inhibition, % at 3 µM;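 active = inhibition above the plate cutoff, the mean of all test compounds on that plate plus 3 SD, cut at about 35% in these data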;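 note: 0% = DMSO alone and 100% = 100 µM mitoxantrone as full dye displacement; higher means more dye released from RNA so lower well fluorescence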
MBD2 DNA inh = inhibitors of MBD2 binding to methylated DNA, primary screen, biochemical, TR-FRET, DNA-binding domain, human | Methyl-CpG-binding domain protein 2 (Homo sapiens), Q9UBB5 | MBD2 binding to methylated oligonucleotide | inhibition, % at 4.4 µM | actives 0.31% (n = 370,000) | AID 686964, 2013; in the data active = inhibition above about 13%
LEDGF integ inh = blockers of LEDGF/p75-dependent integrase strand transfer – biochemical, TR-FRET, high throughput, primary screen. TR-FRET IN-LEDGF/p75 DNA integration, Eu/Cy5. inhibition, % at 3.7 µM. actives 0.64% (n = 370,000). AID 743269, 2014;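 active = inhibition above the screen-wide mean plus 3 SD, cut at about 13% in these data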;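 note: signal is the Cy5 over europium emission ratio at 671 and 618 nm; 0% = plate median of compound wells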
UHRF1 binding = UHRF1 methylated DNA binding inhibitors, primary screen, counter-screen for MBD2 inhibitor project, biochemical, TR-FRET, human UHRF1, single concentration | E3 ubiquitin-protein ligase UHRF1 (Homo sapiens), Q96T88 | UHRF1 binding to methylated oligo | inhibition, % at 4.4 µM | actives 0.75% (n = 370,000); in the data active = inhibition above about 21%;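 note: UHRF1 SRA domain binding a hemimethylated CpG hairpin DNA probe; 0% = median of test compound wells and 100% = reference inhibitor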
Target sequence (Q96T88 whole entry, looked up, the tested form may be a part): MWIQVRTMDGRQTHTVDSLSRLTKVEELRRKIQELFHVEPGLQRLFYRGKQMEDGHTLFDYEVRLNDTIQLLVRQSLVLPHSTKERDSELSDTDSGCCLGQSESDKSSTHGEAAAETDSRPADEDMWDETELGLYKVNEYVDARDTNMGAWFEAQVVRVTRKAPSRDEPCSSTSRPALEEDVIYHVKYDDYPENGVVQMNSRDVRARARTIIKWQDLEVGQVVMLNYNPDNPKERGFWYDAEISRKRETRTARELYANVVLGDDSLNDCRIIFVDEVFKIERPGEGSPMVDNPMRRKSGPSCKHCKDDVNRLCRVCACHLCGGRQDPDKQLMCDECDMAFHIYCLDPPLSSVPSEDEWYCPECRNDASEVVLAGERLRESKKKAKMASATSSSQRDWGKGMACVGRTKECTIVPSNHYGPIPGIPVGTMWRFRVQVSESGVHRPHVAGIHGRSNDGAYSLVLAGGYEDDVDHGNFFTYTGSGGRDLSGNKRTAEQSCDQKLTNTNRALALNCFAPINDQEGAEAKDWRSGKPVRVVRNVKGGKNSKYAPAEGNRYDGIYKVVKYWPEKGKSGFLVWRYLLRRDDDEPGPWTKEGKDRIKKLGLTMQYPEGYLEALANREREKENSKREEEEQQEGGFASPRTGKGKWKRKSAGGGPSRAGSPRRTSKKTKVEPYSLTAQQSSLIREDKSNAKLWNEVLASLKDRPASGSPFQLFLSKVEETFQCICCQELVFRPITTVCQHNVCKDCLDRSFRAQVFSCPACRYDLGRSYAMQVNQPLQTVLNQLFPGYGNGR
DNMT1 block = human DNMT1 methyltransferase inhibitors, primary screen, biochemical, molecular beacon, fluorescence, HinP1I cleavage, uHTS; DNA (cytosine-5)-methyltransferase 1 (Homo sapiens), P26358; inhibition (reported as % activation of signal), % at 10 µM; actives 0.83% (n = 360,000); AID 588458, 2011; in the data active = inhibition above about 50%
PG9 binder = binders of HIV-1 gp120 antibody PG9, primary screen, biochemical, TR-FRET; AID 624416, 2012; actives 0.43% (n = 360,000); inhibition, % at 6.7 µM; HIV-1 gp120 / PG9 antibody interaction; TR-FRET gp120-PG9 antibody binding; in the data active = inhibition above about 8.5%
rCAG bind conf = small molecules binding CAG repeat RNA – biochemical, fluorescence, confirmation | AID 652065, 2013 | shares compounds with rCAG RNA binder | r(CAG) RNA repeat, TO-PRO-1 dye displacement fluorescence | actives 70% (n = 4,300) | inhibition, % at 3 µM;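 active = inhibition above a per-plate cutoff, the mean inhibition of sample wells plus 3 SD, cut at about 35% in these data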;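 note: loss of TO-PRO-1 fluorescence as compound displaces dye from 1x1 AA loop RNA; 0% = DMSO only wells and 100% = 100 µM mitoxantrone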
DNA CAG counter = displacement of TO-PRO-1 from CAG DNA duplex, counter-screen for rCAG RNA repeat binder project, biochemical, fluorescence, TO-PRO-1 dye, d(CAG) DNA oligo | shares compounds with rCAG RNA binder | d(CAG) DNA oligo TO-PRO-1 dye displacement | inhibition, % at 3 µM | actives 94% (n = 4,300) | AID 652068, 2013;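 active = inhibition above its plate's cutoff, the mean test-well inhibition plus 3 SD, cut at about 4.8% in these data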;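 note: 0% = DNA dye mix with DMSO and 100% = 100 µM mitoxantrone; hits displace the dye from DNA and so lower well fluorescence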
DNA CAG DR = inhibitors of DNA CAG/GTC TO-PRO-1 complex, dose response, counter-screen for rCAG RNA repeat binder project, biochemical, fluorescence, TO-PRO-1 dye. AID 686960, 2013. shares compounds with rCAG RNA binder. IC50, µM. DNA CAG/GTC duplex TO-PRO-1 dye displacement fluorescence. actives 20% (n = 250); in the data active = IC50 below about 10 µM
UHRF1 ctr MBD2 = UHRF1 methylated DNA binding inhibitors, counter-screen for MBD2 inhibitor project, biochemical, TR-FRET, human UHRF1; shares compounds with MBD2 DNA inh; actives 25% (n = 1,000); inhibition, % at 4.4 µM; UHRF1 binding to methylated oligonucleotide; in the data active = inhibition above about 21%;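 note: UHRF1 SRA domain binding a labeled hemimethylated CpG hairpin DNA; 0% = vehicle only and 100% = reference inhibitor with vehicle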
MBD2 DBD conf = inhibitors of MBD2 binding to methylated DNA, confirmation, biochemical, TR-FRET, DNA-binding domain, human; TR-FRET MBD2-DBD binding to methylated oligonucleotide; inhibition, % at 4.4 µM; AID 720531, 2013; actives 26% (n = 1,000); shares compounds with MBD2 DNA inh
IN multimer up = HIV-1 IN multimer formation enhancers, counter-screen for LEDGF/p75 integration inhibitor project, biochemical, TR-FRET. AID 1053131, 2014. TR-FRET HIV-1 integrase multimerization. activation, % at 7.7 µM. actives 17% (n = 2,000). shares compounds with LEDGF integ inh; in the data active = activation above about 8.9%
TR-FRET interf = TR-FRET optical interference artefacts, confirmation, artefact control for LEDGF/p75-dependent integration inhibitor project, biochemical, HIV-1 IN multimerization; shares compounds with LEDGF integ inh; TR-FRET optical interference counterscreen; inhibition, % at 7.7 µM; 2,000 tested, under 10 active; AID 1053135, 2014;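 active = inhibition above the mean over all tested compounds plus 3 SD, which no compound reached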;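 note: 0% = integrase with antibodies and DMSO and 100% = antibodies without integrase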
IN-LEDGF confirm = inhibitors of HIV-1 IN-LEDGF/p75 DNA integration, confirmation, biochemical, TR-FRET. AID 1053136, 2014. actives 36% (n = 2,000). inhibition, % at 3.7 µM. TR-FRET LEDGF/p75-dependent HIV-1 integration. shares compounds with LEDGF integ inh
Active calls of the source: *; i = inactive; · = no result shown. An excerpt weighted towards active compounds, which were near 3.5% of everything screened. Cut-off read from the data, not from the text of the source, unless noted: active = inhibition above about 14%; inactive = the rest.

SMILES	rCAG RNA binder	MBD2 DNA inh	LEDGF integ inh	UHRF1 binding	DNMT1 block	PG9 binder	rCAG bind conf	DNA CAG counter	UHRF1 ctr MBD2	MBD2 DBD conf	others
CC(C)C1Nc2ccc(C(=O)NCc3ccco3)cc2NC1=O (configuration not stated)	4.4	5.1	1.9	4.8	48.5	-0.5	·	·	·	·
OC(c1cc(Cl)cc(Cl)c1)c1ncc(-c2cccc(F)c2)[nH]1 (configuration not stated)	3.0	0.9	-5.6	-0.9	0.3	-0.1	·	·	·	·
Cc1ccc(NC(=O)CN2C(=O)S/C(=C\c3ccc(OCC(=O)O)c(Br)c3)C2=O)cc1	28.2	0.7	-0.7	0.2	33.2	-3.3	·	·	·	·
Nc1c(C(=O)NCC2CCCO2)sc2nc3c(c(-c4ccco4)c12)CC/C3=C\c1ccco1 (configuration not stated)	59.9*	20.8*	65.2*	42.1*	101.3*	-2.7	82.6*	52.6*	92.2*	106.3*	IN multimer up=54.1*;TR-FRET interf=-192.9;IN-LEDGF confirm=84.5*
Cc1ccc(C(=O)Nc2nc(-c3ccco3)c(-c3ccco3)s2)o1	73.2*	39.7*	85.0*	87.8*	16.4	-11.3	18.1	8.1*	12.3	7.6
COC(=O)[C@]12C[C@H](CC(=O)NCc3ccccc3)C(=O)N(Cc3cccc4ccccc34)C1=C[C@H](C(C)(C)C)O[C@@H]2C	5.5	7.4	1.2	1.2	·	·	·	·	·	·
O=C1S/C(=C\C=C\c2ccco2)C(=O)N1c1ccccc1	40.7*	13.3*	39.5*	25.5*	9.1	0.7	18.2	11.5*	6.8	2.2	IN multimer up=0.7;TR-FRET interf=-3.5;IN-LEDGF confirm=22.6*
c1coc(-c2nc(-c3ccco3)c(-c3ccco3)nc2-c2ccco2)c1	67.8*	66.6*	89.7*	95.0*	116.8*	1.7	44.6*	20.7*	41.9*	19.6*	DNA CAG DR=6.63*;IN multimer up=8.5;TR-FRET interf=-30.0;IN-LEDGF confirm=82.1*
Cc1ccc(-n2c3c(c(=O)[nH]c2=O)C(NS(=O)(=O)c2ccc(C)cc2)(C(F)(F)F)C(=O)N3)cc1 (configuration not stated)	6.7	3.4	5.6	18.4	-0.6	-1.4	·	·	·	·
CC(=O)Nc1ccc(S(=O)(=O)CC(=O)CS(=O)(=O)c2ccc(NC(C)=O)cc2)cc1	39.1*	14.3*	-1.9	0.7	19.3	-0.2	7.5	3.9	5.5	-0.6
O=C(NC1CCCCN(Cc2ccc(Cl)cc2)C1=O)c1cccc(F)c1 (configuration not stated)	4.1	1.7	-1.3	7.6	·	·	·	·	·	·
COc1ccc(/C=C2/SC(=S)NC2=O)cc1OCc1ccccc1	30.2	-4.5	-3.5	0.2	0.6	-3.4	·	·	·	·
O=C(O)CCCN1C(=O)/C(=C/C=C/c2ccco2)SC1=S	60.3*	70.3*	87.2*	98.3*	87.0*	-2.5	50.8*	18.6*	90.5*	49.0*	IN multimer up=12.8*;TR-FRET interf=-64.3;IN-LEDGF confirm=82.8*
O=c1c(O)cccc2cc(O)c(O)c(O)c12	51.0*	86.9*	88.3*	93.7*	95.0*	-14.3	78.4*	47.8*	94.5*	91.0*
COc1ccc(C2C3=C(CC(C)(C)CC3=O)Oc3ncn(CCCn4ccnc4)c(=N)c32)cc1 (configuration not stated)	-0.6	4.3	-4.3	1.1	-0.3	-0.3	·	·	·	·
O=c1[nH]c(=S)[nH]c2c1C(c1cccc(C(F)(F)F)c1)OC(CCc1ccccc1)C2 (configuration not stated)	27.8	-4.0	7.8	1.4	·	-0.2	·	·	·	·
O=C1C=C(O)c2c(O)cc(O)c(O)c2C1=O	56.2*	49.2*	60.2*	77.5*	11.5	-34.6	20.5	5.2*	50.5*	26.3*	IN multimer up=103.4*;TR-FRET interf=i;IN-LEDGF confirm=83.8*
CC(=O)c1ccc(NC(=O)CSc2nnc(-c3ccco3)c(-c3ccco3)n2)cc1	45.4*	-0.9	34.5*	20.0	47.3	-1.0	36.9*	15.5*	·	·	IN multimer up=12.2*;TR-FRET interf=-43.8;IN-LEDGF confirm=45.1*
CC1(C(=O)NCc2cccs2)Cc2c(-c3ccc4c(c3)OCO4)ccnc2O1 (configuration not stated)	0.6	1.1	-1.1	-1.8	1.1	2.5	·	·	·	·
Cc1cccn2c(=O)c3cc(C#N)c(=NC(=O)c4ccccc4)n(Cc4ccco4)c3nc12	35.5*	0.1	15.8*	5.7	24.8	0.0	27.0	10.9*	·	·	IN multimer up=-3.0;TR-FRET interf=15.0;IN-LEDGF confirm=26.0*
O=C(CSc1nnc(-c2ccco2)c(-c2ccco2)n1)c1ccccc1	74.6*	17.0*	57.5*	58.1*	84.7*	-3.2	57.5*	26.4*	19.2	2.9	IN multimer up=3.9;TR-FRET interf=-19.5;IN-LEDGF confirm=26.2*
